Screening results (PubChem)
Prx2 Sm inh = blocks S. mansoni peroxiredoxin 2 enzymatic activity; Potency, µM; actives 0.07% (n = 65,000); AID 448; S. mansoni Prx2 activity coupled to TGR/GSH (TGR is thioredoxin glutathione reductase), NADPH fluorescence loss, qHTS
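Coupled assay in which S. mansoni TGR passes NADPH reducing equivalents via glutathione to Prx2, which reduces H2O2. Compounds were preincubated 15 min at room temperature with 25 nM TGR/50 nM Prx2 mix. Kinetic NADPH fluorescence loss (ex 365/em 450 nm) was monitored.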
AmpC det inh = inhibitors of E. coli AmpC beta-lactamase with detergent | P00811 | purified AmpC, nitrocefin hydrolysis with detergent | Potency, µM (titrated, usually from 28.7 µM), without a hit: at the highest dose activity change, negative = inhibition | actives 0.09% (n = 71,000) | AID 584; active = well fitted curve in the direction sought with a large enough effect; inconclusive = small, poorly fitted or top-dose-only effect; also: % is scaled to controls: 0 for no effect and ±100 for the full control effect
Target sequence (P00811 whole entry, looked up): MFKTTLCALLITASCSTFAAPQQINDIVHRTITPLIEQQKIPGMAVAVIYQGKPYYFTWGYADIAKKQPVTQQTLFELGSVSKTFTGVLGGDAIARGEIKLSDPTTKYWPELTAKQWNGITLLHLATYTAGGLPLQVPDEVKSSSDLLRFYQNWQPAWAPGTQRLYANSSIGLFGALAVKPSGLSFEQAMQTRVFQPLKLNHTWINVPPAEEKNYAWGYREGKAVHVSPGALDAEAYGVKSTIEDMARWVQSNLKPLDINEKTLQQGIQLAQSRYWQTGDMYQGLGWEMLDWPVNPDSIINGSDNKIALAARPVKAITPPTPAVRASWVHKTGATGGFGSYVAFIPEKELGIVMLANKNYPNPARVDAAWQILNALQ
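E. coli AmpC (5.3 nM) in 20 mM phosphate pH 7.0 with 0.01% Triton X-100, preincubated 15 min RT with compound; nitrocefin (2 uL of 800 uM stock) hydrolysis followed by 480 nm absorbance every 20 s over 4 min.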
Anthrax LT inh = blocks cellular internalization of anthrax lethal toxin. Cells, anthrax lethal toxin internalization, FRET ratio (460/530). Potency, µM (highest dose often 40 µM), for the others: top-dose activity change, negative = inhibition, most hits filed as inhibitors. actives 0.67% (n = 70,000). AID 912; also: % is scaled to controls: 0 for no effect and ±100 for the full control effect; nearly all actives have a fitted effect of over 50% in size
AmpC nodet inh = AmpC beta-lactamase inhibition, detergent-free assay | P00811 | AmpC nitrocefin hydrolysis, absorbance 480 nm, no detergent | Potency, µM (doses to about 28.7 µM), inactives show at the top dose activity change, negative = inhibition | actives 1.8% (n = 71,000) | AID 585; also: % of control where 0% means no effect
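Enzyme, pH 7.0 phosphate. Compound titrations were pre-incubated with AmpC for 15 min at room temperature before nitrocefin (stock 800 uM) addition; product formation was recorded at 480 nm every 20 s for 4 min.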
* marks the source's active call; other numbers are inactive results; ? = inconclusive; nt = not tested or not shown; ! = not active in a repeat; [ ] = remark or other dose. Most compounds without a hit are left out; they make up all but 2.6% or so of the library. Unless noted, calls follow the shape of the full dose curve. Potency is read from the fitted curve at half-maximal effect.

SMILES | Prx2 Sm inh | AmpC det inh | Anthrax LT inh | AmpC nodet inh
COc1ccccc1-c1cc(C(=O)N2CCc3ccccc3C2)no1 | >57 | 7% | ? | 17%
O=C(Nc1ccc(C(=O)Nc2ccc(C(=O)Nc3ccc(S(=O)(=O)O)c4cc(S(=O)(=O)O)cc(S(=O)(=O)O)c34)cc2)cc1)Nc1ccc(C(=O)Nc2ccc(C(=O)Nc3ccc(S(=O)(=O)O)c4cc(S(=O)(=O)O)cc(S(=O)(=O)O)c34)cc2)cc1 | >57 | -9% | ? | -12%
CCOC(=O)N1CCC(Nc2c(-c3ccc(C)c(C)c3)c(=O)c2=O)CC1 | >57 | -1% | 10% | 14%
Cc1cc(C)cc(N(CC(=O)N2CCn3c2nc2ccccc23)S(=O)(=O)c2c(C)noc2C)c1 | >57 | 11% | ? | 4µM*[single pt active]
Cn1c(=O)oc2cc(S(=O)(=O)N3CCCC(C(=O)NCCN4CCOCC4)C3)ccc21 (stereo not drawn) | >57 | 11% | 2% | 4µM*[single pt active]
C=CCCN1C[C@@H]2C[C@H](C1)c1cccc(=O)n1C2 | >57 | 2% | ? | -1%
O=C(C1CC(c2ccc(F)cc2)=NO1)N1CCN(c2ccccc2)CC1 (stereo not drawn) | >57 | 12% | -15% | 4µM*[single pt active]
O=C1c2sc3nc4c(c(=O)n3c2C(=O)N1c1ccccc1)CCC4 | >57 | 12% | -21% | -13%
O=C(NCc1ccc2c(c1)OCO2)C1CCCN(S(=O)(=O)c2cccc3nonc23)C1 (stereo not drawn) | >57 | 19% | -6% | 10µM*[single pt active]
CCN1C[C@@]2(C)CC[C@H](O)[C@@]34[C@@H]5C[C@H]6[C@H](O)[C@@H]5[C@](O)(C[C@@H]6OC)[C@H](C[C@@H]23)[C@H]14 | >57 | -1% | ? | -7%
CCOC(=O)N1CCc2c(sc(NC(=O)c3ccc(Cl)s3)c2C(N)=O)C1 | >57 | 16% | 5µM* | -2%
COC(=O)c1ccccc1NC(=O)N1CCN(C/C=C/c2ccccc2)CC1 | >57 | -4% | -10% | 85%
CC(=O)N1CCN(c2ccc(NCc3ccc(C)s3)cc2)CC1 | >57 | 14% | -7% | 4µM*[single pt active]
Oc1ccc(N=Cc2ccc(O)c(O)c2)cc1 | nt | 5% | ? | 13µM*
CC(C)[C@@H]1O[C@H](/C=C\c2ccccc2)OCC1(C)C | >57 | -3%[5.75 µM] | 3%[8 µM] | 8%[5.75 µM]
Cc1ccc(C)c([C@@H]2NC(=O)c3ccccc3N2)c1 | >57 | 1%[5.75 µM] | -12%[8 µM] | -2%[5.75 µM]
CC(C)C(=O)CP(=O)(O)O | >57 | -4%[5.75 µM] | 3%[8 µM] | -4%[5.75 µM]
CCCN(CCC)CCNC(=O)CS(=O)Cc1nc(-c2ccc(C)cc2)oc1C (stereo not drawn) | >57 | -3% | 11% | 25%
COc1ccc2c(c1)c(CC(=O)O)c(C)n2C(=O)c1ccc(Cl)cc1 | >57 | 3% | ? | -1%
O=c1c(O)c(-c2ccc(O)c(O)c2)oc2cc(O)ccc12 | >57 | -2% | -12% | 13µM*!
O=C(c1cnn2ccccc12)N1CCCc2ccccc21 | >57 | 9% | 11% | 4µM*[single pt active]
COc1ccc(OC)c(NC(=O)c2nnn(CCc3ccccc3)c2N)c1 | >57 | 12% | -13% | 4µM*[single pt active]
CC(C)(C)NC[C@H](O)c1ccccc1Cl | >57 | -2% | 3% | -9%
O=c1c(-c2nc3ccccc3o2)c2oc3ccccc3n2c2ccccc12 | >57 | -5% | 13µM* | 48%
Cc1cc(NC(=O)CSc2nc3ccccc3c(=O)n2Cc2ccccc2)no1 | >57 | -2% | -9% | -20%
SMILES | Prx2 Sm inh | AmpC det inh | Anthrax LT inh | AmpC nodet inh
COc1ccc2c(c1)c(CCN1CCOCC1)c(C)n2C(=O)c1cccc(Cl)c1Cl | nt | nt | 13µM* | nt
COc1cc2c(=O)n(Cc3ccco3)c(=O)n(CC(=O)c3cccc(Br)c3)c2cc1OC | >57 | ? | -4% | 6.3µM*
O=C(O)[C@H]1O[C@H]1C(=O)O | >57 | -3%[5.75 µM] | 0%[8 µM] | -6%[5.75 µM]
CS(=O)(=O)N1CCC2(CCCN(C(c3ccccc3)c3ccccc3)C2)CC1 | >57 | -1% | ? | 72%
COC(=O)[C@@H](NC(=O)c1cc(-c2ccccc2)nc2ccccc12)c1ccccc1 | >57 | -3% | nt | 36%
COc1cc2c(C)nc3onc(-c4ccccc4)c3c2cc1OC | >57 | -4% | 1µM* | 104%
CN(C(=O)c1ccc2c(=O)n3c(nc2c1)CCCCC3)c1ccccc1 | >57 | 0% | 13% | 40%
CCCOc1cccc(C(=O)Nc2cccc(NC(=O)c3ccco3)c2)c1 | nt | 4% | 5µM* | -14%
